Bioassay records (PubChem)
TGFb SMAD3 inh: TGF-b pathway inhibition; HepG2 CAGA-GFP TGF-b/SMAD3 reporter, GFP fluorescence, 18 h; TGF-beta stimulated, 500 pg/mL final; Potency, µM (doses to about 46.1 µM), without a hit: at the highest dose activity, negative = inhibition, most hits filed as inhibitors; 410,000 compounds, 1.2% hits; also: potency is read from the fitted curve at half-maximal effect; % is scaled to controls: 0 for no effect and ±100 for the full control effect; nearly all actives have a fitted effect of over 65% in size
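Inhibition of TGF-beta-driven CAGA-GFP reporter expression in HEPG2 cells is measured by cellular GFP fluorescence after 18 h stimulation with 500 pg/mL recombinant TGF-beta in 1% FBS medium at 37 degrees C.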
S2 tox: cell viability loss in ATXN counter-screen; 400,000 compounds, 0.49% hits; Potency, µM (series often up to 56.7 µM), actives largely listed as cytotoxic; S2 cells (HEK-293 line with an ATXN2-luciferase reporter) viability, CellTiter-Fluor protease fluorescence, 24 h; also: potency is read from the fitted curve at half-maximal effect; nearly all actives have a fitted effect of over 40% in size
ATXN2 expr inh: inhibitors of ATXN2 expression; 360,000 compounds, 0.72% hits; Potency, µM (series often up to 57 µM), for inactives: top-dose activity change, negative = inhibition, hits mostly inhibitors; HEK-293 ATXN2-luciferase reporter, luminescence, 24 h; also: potency is read from the fitted curve at half-maximal effect; % is scaled to controls: 0 for no effect and ±100 for the full control effect; nearly all actives have a fitted effect of over 55% in size
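qHTS (up to 57 uM final) was run with 24 h compound exposure of reporter cells at 37 °C. Each well was multiplexed: SteadyGlo luminescence measured ATXN2-luciferase expression after a fluorogenic Gly-Phe-AFC viability readout (25 uM final).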
HepG2 tox-1: kills HepG2 cells in TGF-b inhibitor counter-screen. HepG2 CAGA-GFP viability, ATP luminescence, 18 h. Potency, µM (series often up to 46.1 µM), for inactives: top-dose activity change, negative = cytotoxicity, actives largely listed as cytotoxic. 410,000 compounds, 0.76% hits; also: potency is read from the fitted curve at half-maximal effect
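CellTiter-Glo luminescence gave cytotoxicity after 18 hours at 37 degrees C. The cells were HepG2 CAGA-GFP in 1% FBS DMEM, stimulated with 500 pg/mL TGF-beta after compound addition. %Activity was normalised to no-cell wells (complete cell-killing) and DMSO (no toxicity), and curves were fitted and classified.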
TGFb CAGA inh: confirmation of TGF-b signaling inhibitors in HepG2 reporter cells; 1,600 compounds, 63% hits; Potency, µM (doses to about 46.1 µM), for inactives: at the highest dose activity, negative = inhibition, actives largely listed as inhibitors; HepG2 CAGA-GFP TGF-b reporter, GFP fluorescence, 18 h; cells stimulated with TGF-beta, 500 pg/mL; AID 720534; shares compounds with TGFb SMAD3 inh; also: potency is read from the fitted curve at half-maximal effect; % is scaled to controls: 0 for no effect and ±100 for the full control effect; nearly all actives have a fitted effect of over 65% in size
HepG2 tox-2: counter-screen for TGF-b inhibitors: cytotoxicity in HepG2 cells; shares compounds with TGFb SMAD3 inh; HepG2 CAGA-GFP viability, ATP luminescence, 18 h; cells stimulated with TGF-beta, 500 pg/mL; Potency, µM (top dose mostly 46.1 µM), for inactives: top-dose activity, negative = cytotoxicity, actives largely listed as inhibitors; 1,600 compounds, 27% hits; also: potency is read from the fitted curve at half-maximal effect; % is scaled to controls: 0 for no effect and ±100 for the full control effect; nearly all actives have a fitted effect of over 70% in size
CCL64 TGFb inh: blocks TGF-b signaling in CCL64 reporter cells; Potency, µM (highest dose often 46.1 µM), for inactives: top-dose activity, negative = inhibition, actives largely listed as inhibitors; 1,600 compounds, 41% hits; shares compounds with TGFb SMAD3 inh; CCL64 CAGA-GFP reporter, TGF-b stimulated, GFP fluorescence, 18 h; AID 720536; also: potency is read from the fitted curve at half-maximal effect; nearly all actives have a fitted effect of over 65% in size
TGFb COP inh: validation of TGF-b inhibitors in HepG2 COP promoter reporter; shares compounds with TGFb SMAD3 inh; HepG2 COP-GFP TGF-b reporter, GFP fluorescence, 18 h; cells stimulated by added recombinant TGF-beta; Potency, µM (titrated, usually from 46.1 µM), inactives show top-dose activity, negative = inhibition, actives largely listed as inhibitors; 1,600 compounds, 3% hits; AID 720537; also: potency is read from the fitted curve at half-maximal effect; nearly all actives have a fitted effect of over 70% in size
SKNSH spheroid: kills SK-N-SH neuroblastoma spheroids in orthogonal 3D test; shares compounds with ATXN2 expr inh; 65 compounds, 70% hits; SK-N-SH 3D spheroid viability, PI/Hoechst imaging, 72 h; Potency, µM (highest dose often 30.7 µM), most hits filed as inhibitors
SJGBM2 3D viab: reduced viability of SJ-GBM2 3D spheroids, orthogonal test; SJ-GBM2 3D spheroid viability, PI/Hoechst imaging, 72 h; 65 compounds, 80% hits; Potency, µM (highest dose often 30.7 µM), usual class: inhibitors; shares compounds with ATXN2 expr inh; AID 1347136
Daoy 3D tox: kills Daoy spheroids in orthogonal 3D test; shares compounds with ATXN2 expr inh; Daoy 3D spheroid viability, PI/Hoechst imaging, 72 h; Potency, µM (doses to about 30.7 µM), usual class: inhibitors; 65 compounds, 50% hits; AID 1347137
TC32 3D caspase: activates caspase in TC32 3D spheroids; 65 compounds, 30% hits; shares compounds with ATXN2 expr inh; TC32 3D spheroids, caspase-3/7 fluorescence imaging, 24 h; Potency, µM (top dose mostly 30.7 µM), most hits filed as inhibitors
TC32 spheroid: TC32 3D spheroid viability loss; TC32 3D spheroid viability, PI/Hoechst imaging, 72 h; 65 compounds, 60% hits; Potency, µM (doses to about 30.7 µM), actives largely listed as inhibitors; shares compounds with ATXN2 expr inh
MG63 spheroid: kills MG-63 (6-TG R) spheroids in orthogonal 3D test | 65 compounds, 50% hits | MG-63 (6-TG R) 3D spheroid viability, PI/Hoechst imaging, 72 h | Potency, µM (doses to about 30.7 µM), usual class: inhibitors | shares compounds with ATXN2 expr inh
RD spheroid: reduced viability of RD 3D spheroids, orthogonal test; shares compounds with ATXN2 expr inh; RD rhabdomyosarcoma 3D spheroid viability, PI/Hoechst imaging, 72 h; Potency, µM (highest dose often 30.7 µM), hits mostly inhibitors; 65 compounds, 50% hits; AID 1347141
Active calls of the source: *; i = inactive; ? = inconclusive; · = no result shown; ! = not confirmed by another sample. In the library only some 2.3% were active in any assay of this set; here they are far more common. Calls follow the shape of the dose curve; as a rule, active = well fitted curve in the direction sought with a large enough effect; inconclusive = small, poorly fitted or top-dose-only effect, or another doubt; inactive = no such curve, though single readings can be large; an effect the other way counts as inactive or inconclusive.

SMILES | TGFb SMAD3 inh | S2 tox | ATXN2 expr inh | HepG2 tox-1 | SKNSH spheroid | SJGBM2 3D viab | Daoy 3D tox | TC32 3D caspase | TC32 spheroid | MG63 spheroid | RD spheroid | others
N#C/C(=N\Nc1cccc(Cl)c1)C(=O)c1ccccc1 | ? | ? | -35% | -32% | · | · | · | · | · | · | ·
CC1CCC(C(C)C)C(OC(=O)CSc2nc(N)cc(=O)[nH]2)C1 (stereo not drawn) | -12% | i | -12% | -25% | · | · | · | · | · | · | ·
COc1ccc(-c2nc(N3CCOCC3)c3sc(CN(C)c4ncc(C(=O)NO)cn4)cc3n2)cn1 | · | · | 13% | · | 5.1µM* | 11µM* | 5.1µM* | i | i | ? | i
CC(C)(C)C(=O)OCOP(=O)(COCCn1cnc2c(N)ncnc21)OCOC(=O)C(C)(C)C | · | i | 3.5µM*! | · | 5.1µM* | 4.1µM* | ? | i | 2.6µM* | ? | ?
COc1cc(-c2nc3cnccn3c2Nc2ccc(C)cc2)ccc1O | -27% | ? | 20% | -35% | · | · | · | · | · | · | ·
COC(=O)[C@@H](NC(=O)C1CCCN(c2nc(C)c3ccc(C)cc3n2)C1)C(C)C (stereo partly drawn) | · | i | · | · | · | · | · | · | · | · | ·
Cc1cc(C)c(CN2CCN(C(=O)Cn3cnc4c(OCc5ccccc5)ncnc43)CC2)c(C)c1 | 13µM* | ? | 0% | -23% | · | · | · | · | · | · | · | TGFb CAGA inh=3.7µM*;HepG2 tox-2=?;CCL64 TGFb inh=?;TGFb COP inh=39%
O=C(NC1CCCCC1)C(c1cccnc1)N(C(=O)CCl)c1ccccc1Cl (stereo not drawn) | -26% | i | -29% | 2% | · | · | · | · | · | · | ·
COc1cccc2c1C(=O)c1c(O)c3c(c(O)c1C2=O)C[C@@](O)(C(=O)CO)C[C@@H]3O[C@H]1C[C@H](N)[C@@H](O)[C@H](C)O1 | 3.2µM* | · | 0.43µM*! | -32% | 0.51µM* | 0.91µM* | 1.6µM* | 1µM* | 0.81µM* | 5.1µM* | 9.1µM*
CCn1c(SCc2nc3scc(-c4ccccc4)c3c(=O)[nH]2)nnc1-c1cccs1 | ? | i | -33% | -1% | · | · | · | · | · | · | ·
O=C(CC1CCCCC1)NCc1ccccn1 | 1% | i | 7% | 4% | · | · | · | · | · | · | ·
COc1ccc(S(=O)(=O)Nc2cccnc2Nc2ccc(O)cc2)cc1 | · | · | -15% | · | 0.32µM* | 0.23µM* | ? | 1µM* | 0.57µM* | ? | 0.46µM*
COc1ccc(-c2ccc3ncc4c(c3c2)n(-c2ccc(N3CCNCC3)c(C(F)(F)F)c2)c(=O)n4C)cn1 | · | · | 7.7µM* | · | 0.25µM* | 0.031µM* | 0.0056µM* | 0.5µM* | 0.13µM* | 0.0056µM* | 0.16µM*
CCNC(=O)c1sc2ncnc(NCCCN3CCOCC3)c2c1C | · | i | · | · | · | · | · | · | · | · | ·
C[C@]12C=CC(=O)C=C1CC[C@H]1[C@@H]3C[C@@H](O)[C@](O)(C(=O)CO)[C@@]3(C)C[C@H](O)[C@@]12F | 40% | i | -5% | -1% | ? | 0.46µM* | i | ? | 7.2µM* | i | i
CC(=O)Nc1ncc([N+](=O)[O-])s1 | · | i | 6% | · | · | · | · | · | · | · | ·
CCCn1ccc2c(OCC(=O)Nc3ccc(NC(C)=O)cc3)cccc2c1=O | 7% | i | -1% | -12% | · | · | · | · | · | · | ·
COc1cc2c(c(OC)c1OC)-c1ccc(OC)c(=O)cc1C(NC(=O)c1ccccc1)CC2 (stereo not drawn) | ? | i | 1% | -16% | · | · | · | · | · | · | · | TGFb CAGA inh=?;HepG2 tox-2=0%;CCL64 TGFb inh=?;TGFb COP inh=?
C/C(=N\NC(=O)c1ccccc1OCc1ccc(F)cc1)c1ccccn1 | 11µM* | ? | · | -12% | · | · | · | · | · | · | · | TGFb CAGA inh=15µM*;HepG2 tox-2=?;CCL64 TGFb inh=8.2µM*;TGFb COP inh=1%
C[C@@H]1C(=O)O[C@H]2CC34[C@H]5C[C@@H](C(C)(C)C)C36[C@H](OC(=O)[C@@H]6O)O[C@@]4(C(=O)O5)[C@]21O (stereo partly drawn) | · | · | 0% | · | · | · | · | · | · | · | ·
C[C@H]1[C@@H](OC(=O)CCC(=O)O)O[C@@H]2O[C@@]3(C)CC[C@@H]4[C@H](C)CC[C@@H]1[C@@]24OO3 | · | · | ? | · | ? | 1.3µM* | i | ? | ? | ? | 0.91µM*
CC(C)Cc1ccc(C(C)C(=O)O)cc1 (stereo not drawn) | -13% | i | 5% | -24% | ? | 11µM* | ? | i | i | i | i
